Compounds without any hit were thinned out: in the full panel of roughly 83,000, 20% have a hit.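 Cells were grown in 96-well plates and exposed to the test compound at a single concentration for 48 hours; results are reported as percent growth, with values below 10 considered active.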 Unmarked numbers belong to inactive results. Calls of active or inactive are those of the source.
Legend:
Test in all cases: NCI-60 one-dose screen, 48 h (100 = growth as untreated, 0 = no growth, -100 = all killed)
SK-MEL-2 melanoma = details: 10 µM unless noted
EKVX NSCLC = details: 10 µM unless noted
SN12C renal = details: 10 µM unless noted
UO-31 renal = details: 10 µM unless noted
TK-10 renal = details: 10 µM unless noted
ACHN renal = details: 10 µM unless noted
CAKI-1 renal = details: 10 µM
A498 renal = details: 10 µM unless noted
CCRF-CEM leukemia = details: 10 µM unless noted
MOLT-4 leukemia = details: 10 µM unless noted
RPMI-8226 leukemia = details: 10 µM unless noted
OVCAR-8 ovarian = details: 10 µM unless noted
OVCAR-5 ovarian = details: 10 µM unless noted
OVCAR-4 ovarian = details: 10 µM unless noted
SK-OV-3 ovarian = details: 10 µM unless noted
IGROV1 ovarian = details: 10 µM unless noted
HS 578T breast = details: 10 µM unless noted
NCI/ADR-RES ovarian = details: 10 µM unless noted
OVCAR-3 ovarian = details: 10 µM unless noted
SR leukemia = details: 10 µM unless noted

| SMILES | growth (SK-MEL-2 melanoma) | growth (EKVX NSCLC) | growth (SN12C renal) | growth (UO-31 renal) | growth (TK-10 renal) | growth (ACHN renal) | growth (CAKI-1 renal) | growth (A498 renal) | growth (CCRF-CEM leukemia) | growth (MOLT-4 leukemia) | growth (RPMI-8226 leukemia) | growth (OVCAR-8 ovarian) | growth (OVCAR-5 ovarian) | growth (OVCAR-4 ovarian) | growth (SK-OV-3 ovarian) | growth (IGROV1 ovarian) | growth (HS 578T breast) | growth (NCI/ADR-RES ovarian) | growth (OVCAR-3 ovarian) | growth (SR leukemia) |
| --- | --- | --- | --- | --- | --- | --- | --- | --- | --- | --- | --- | --- | --- | --- | --- | --- | --- | --- | --- | --- |
| COc1cc(C2CC(c3ccc(Nc4nc(NCCO)nc(Nc5ccc(Cl)cc5)n4)cc3)=Nc3c(N)nc(N)nc3N2)cc(OC)c1OC (stereo not given) | 75.9% | 109% | 49.9% | 85.1% | 95.8% | 79.3% | 53.8% | 99.8% | 23.8% | 19.9% | 37.5% | 47.6% | 119% | 65.2% | 125% | 62.5% | 35% | 103% |  |  |
| Oc1ccccc1-c1nnc(SCc2ccc(O)c3ncccc23)n1-c1ccccc1 | 23.1% | -0.459% (active) | 14.5% | -9.38% (active) | 18.9% | 8.88% (active) | 11.3% | -6.54% (active) | 7.6% (active) | 18% | 12.2% | 15.5% | 33% | 16.3% | 8.88% (active) | 6.65% (active) | 21.3% | 6.23% (active) | 18.7% |  |
| O=S(=O)(Nc1cc(Cl)cc(Cl)c1)c1ccc(-c2cnc(C3CC3)o2)cc1 | 56.8% | 43.9% | 50.6% | 53% | 76.1% | 53.3% | 11.8% | 15.7% | 17.2% | 32.6% |  | 47% | 45.6% | 63.6% | 70.2% | 40.7% | 36.7% | 18.8% |  | 29.5% |
| CCOC(=O)Nc1cccc(-n2cnc3cc(-c4ccc(O)cc4)ccc32)c1 | 15.8% | 42.7% | 31.2% | 26.4% | 57.1% | 19.9% | 33% | -25.1% (active) | 24.5% | 10.6% | 20.2% | 21.8% | 41.1% | 56% | 34% | 32.3% | 16% | 7.05% (active) |  |  |
| COC(=O)[C@@]1(C)CC[C@]2(C)CC[C@]3(C)C(=CC(=O)[C@@H]4[C@@]5(C)Cc6c(n(CC#CCN7CCN(C)CC7)c7ccccc67)C(C)(C)[C@@H]5CC[C@]43C)[C@@H]2C1 | 101% | 92.4% | 73.5% | 65.7% | 119% | 89.4% | 64.7% | 112% | 48% | 16.9% | 69.5% | 93.8% | 86.7% | 89.7% | 122% | 89% | 88.1% | 86.5% |  |  |
| O=C(Nc1cccc(-c2nc(-c3ccc(NC(=O)c4cccnc4)cc3Cl)no2)c1)Nc1ccc(NC(=O)C2CC2)c(C(F)(F)F)c1 | -55% (active) | -28% (active) | -60.8% (active) | 17.8% | -20.4% (active) | 9.95% (active) | -72.7% (active) | -69.6% (active) | -16.3% (active) | -39.7% (active) |  | -16.8% (active) | -65.6% (active) |  | -48.3% (active) | -55.4% (active) | -31% (active) | 64.1% | -74.7% (active) | -14.4% (active) |
| COc1ccc2oc3c4[nH]c5ccccc5c4c4c(c3c2c1)C(=O)N(O)C4=O | 107% | 97.8% | 94.7% | 82.2% | 140% | 97.9% | 80.4% | 75.4% | 91.4% | 116% | 91.9% | 102% | 109% | 104% | 98.9% | 94.9% | 89.9% | 101% |  |  |
| CCNCc1c(-c2cccc(OC(F)(F)F)c2)[nH]c2ccc(N3CCCC3)cc2c1=O | 42.3% | 88.1% | 28.2% | 31.9% | 90.5% | 34.4% | -9.12% (active) | -13.6% (active) | 7.62% (active) | 18.4% |  | 22.5% | 24.5% | 49.8% | 34.2% | 22.6% | 8.12% (active) | 9.42% (active) |  | 9.06% (active) |

From PubChem BioAssay (NCI)
